High-throughput results from PubChem BioAssay.
Shown are actives, neighbours in structure and some others; about 6.8% of the full set was active somewhere.
PINK1 modulator – changes PINK1 expression; PINK1 immunofluorescence, high-content cytometry, 24 h; AID 624263; Potency, µM (top dose mostly 76.6 µM), for inactives: top-dose activation (PINK1 increase), actives largely listed as activators; hit rate 0.2% among 410,000; active = well fitted activation curve with a large enough effect; inconclusive = small, poorly fitted or top-dose-only effect; cell line not stated here; note: % of control where 0% means no effect; nearly all actives have a fitted effect of over 65% in size
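PINK1 protein, normally rapidly degraded, was detected by immunofluorescence after 24 hour compound treatment of a stable cell line. Titration data (5 concentrations) came from laser-scanning cytometry, with CCCP-treated wells as controls.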
SW480 rerep – inducers of DNA re-replication in SW480 colon cancer cells. AID 624297. Potency, µM (doses to about 46.1 µM), without a hit: top-dose re-replication activation, hits mostly activators. hit rate 1.8% among 340,000. SW480 DNA re-replication, Hoechst DNA content imaging, 48 h; note: % of control where 0% means no effect; nearly all actives have a fitted effect of over 55% in size
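SW480 cells exposed to compounds for 48 hr at 37 C, 5% CO2, then Hoechst-stained 40 min. Nuclear DNA content imaged by fluorescence scanning (405 nm excitation, 500-530 nm emission); re-replication scored as increased high-intensity nuclei.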
TSG101-PTAP inh – blocks PTAP/TSG101 interaction to inhibit HIV-1 budding; Q99816; Fluorescence polarization, FITC-PTAP peptide / Tsg101 binding; Potency, µM (highest dose often 115 µM), without a hit: at the highest dose activity change, negative = inhibition, hits mostly inhibitors; 340,000 tested, under 10 active; active = well fitted inhibition curve with a large enough effect in the main read-out, with a control signal flat, not every such curve was filed as active; inconclusive = small, poorly fitted or top-dose-only effect, or effect the other way, or a change in a side signal; inactive = no such curve, though single readings can be large or run the other way; note: % of control where 0% means no effect
Target sequence (Q99816 whole entry, looked up): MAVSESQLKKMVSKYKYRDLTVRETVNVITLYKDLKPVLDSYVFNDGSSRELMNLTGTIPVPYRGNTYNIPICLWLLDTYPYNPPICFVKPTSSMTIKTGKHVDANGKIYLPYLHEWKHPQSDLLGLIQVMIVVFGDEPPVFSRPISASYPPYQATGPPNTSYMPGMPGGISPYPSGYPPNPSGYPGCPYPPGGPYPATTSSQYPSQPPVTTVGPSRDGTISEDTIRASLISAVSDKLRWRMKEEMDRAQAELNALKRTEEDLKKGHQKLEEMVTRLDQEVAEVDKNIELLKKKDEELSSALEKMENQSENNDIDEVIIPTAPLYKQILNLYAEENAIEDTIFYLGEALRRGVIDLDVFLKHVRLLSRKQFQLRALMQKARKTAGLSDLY
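Fluorescence anisotropy tracks displacement of a FITC-tagged PTAP peptide (50 nM) from the Tsg101 binding domain (10 uM), following a 20 min room-temperature incubation at pH 7.5.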
MCF10A rerep – DNA re-replication induction in MCF 10a cells; AID 624296; MCF 10A DNA re-replication, Hoechst nuclear intensity, 48 h; Potency, µM (series often up to 46.1 µM), for the others: top-dose activity, positive = re-replication, hits mostly activators; hit rate 2.9% among 350,000; note: % of control where 0% means no effect; nearly all actives have a fitted effect of over 50% in size
KB-3-1 cytotox – kills parental KB-3-1 adenocarcinoma cells. KB-3-1 viability, CellTiter-Glo ATP luminescence, 72 h. hit rate 1.4% among 400,000. AID 1347075. Potency, µM (series often up to 46.1 µM), most hits filed as cytotoxic; note: % is set by controls: 0 for no effect and ±100 for the full control effect; nearly all actives have a fitted effect of over 60% in size
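Multi-concentration cytotoxicity screen in KB-3-1 cells grown in DMEM lacking phenol red with 10% FBS. After 72 h at 37 °C with compound, ATP-dependent luminescence was recorded.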
KB-V1 MDR tox – KB-V1 MDR subline cytotoxicity; Potency, µM (highest dose often 46.1 µM), usual class: cytotoxic; KB-V1 MDR cells viability, CellTiter-Glo, 72 h; hit rate 3.4% among 400,000; note: % is set by controls: 0 for no effect and ±100 for the full control effect; nearly all actives have a fitted effect of over 60% in size
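Cytotoxicity toward P-gp-expressing KB-V1 cells was determined as loss of CellTiter-Glo luminescence after 72 h at 37 degrees C. Compounds were tested in quantitative HTS format across a concentration range, with curves fitted to normalized data.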
* marks the source's active call; other numbers are inactive results; i = inactive; ? = inconclusive; · = no result shown; ! = not confirmed by another sample; [ ] = another dose, or the depositor's remark. Unless noted, calls come from the whole dose curve; as a rule, active = well fitted curve in the direction sought with a large enough effect; inconclusive = small, poorly fitted or top-dose-only effect, or another doubt; inactive = no such curve, though single readings can be large; an effect the other way counts as inactive or inconclusive. Potency is the fitted concentration of half-maximal effect.

SMILES	PINK1 modulator	SW480 rerep	TSG101-PTAP inh	MCF10A rerep	KB-3-1 cytotox	KB-V1 MDR tox
CCCCCCCCN1C(=O)[C@H](CC(=O)NCc2cccc(C(F)(F)F)c2)C[C@@]2(C(=O)OC)CC(C)(C)CC=C12	·	·	·	·	?	23µM*
Cc1nc(SCC(=O)N2CCOCC2)c2c(C)c(C)sc2n1	0%	-9%	-6%	4%	i	i
COC(=O)c1cc2occc2n1Cc1ccc(Cl)cc1	-6%[38.3 µM]	?	-2%	16µM*	i	i
CNc1nc(Cl)nc2c1ncn2-c1ccccc1	-1%	9%	-8%	3%	15µM*	6.5µM*
O=C(NCCNCc1ccccc1)c1ccco1	0%	-8%	0%	2%	i	?
OCCSc1ncnc2c1oc1ccccc12	-1%	-1%	-1%	2%	i	i
COc1ccc(Nc2nnc(-c3ccc(C)c(S(=O)(=O)N4CCN(C)CC4)c3)c3ccccc23)cc1	2%	·	·	·	?	i
CN(CCCNC(=O)C1CCC(=O)N1Cc1ccc(F)cc1)c1ccccc1 (stereo unspecified)	0%	-2%	0%	12%	i	i
CN(C)CCCN(C(=O)/C=C/c1cccs1)c1nc2ccc(F)cc2s1	-1%	?	24%	23µM*	21µM*	18µM*
O=C(CCS(=O)(=O)c1nc(-c2ccc3c(c2)OCO3)cc(C(F)(F)F)n1)Nc1ccccc1C(F)(F)F	-2%	·	·	·	i	i
CC(C)C(NS(=O)(=O)c1cccc2nsnc12)C(=O)N1CCc2ccccc2C1 (stereo unspecified)	-1%[38.3 µM]	8%	-3%	-2%	i	18µM*
CCC(c1nnnn1Cc1ccco1)N(Cc1ccccc1OC)Cc1cc2cc(C)ccc2[nH]c1=O (stereo unspecified)	-3%	-6%	2%	?	i	13µM*
COc1ccc(-n2nc3c(c2NC(=O)CCl)CSC3)cc1	0%	?	-1%	4%	23µM*	?
COCCCNC(=O)Cc1c(C)c2c(cc(C)c3c(C(C)(C)C)coc32)oc1=O	-2%	2.3µM*	-3%	?	5.2µM*	5.2µM*
CCCc1c(C)nn(C(=O)/C(C#N)=N/Nc2ccccc2[N+](=O)[O-])c1C	-1%	1%	-7%	0%	i	?
Cc1nc(SCC(=O)NCC2CCCO2)c2cc(-c3ccccc3)sc2n1 (stereo unspecified)	5%	-3%	-3%	21µM*	?	?
O=C(CNC(=O)C1CCCCC1)Nc1cc(Cl)ccc1Cl	-2%	-11%	-4%	11%	i	21µM*
O=C1c2ccccc2C2=Nc3ccccc3SC(c3cccc(F)c3)C12 (stereo unspecified)	40µM*	?	-1%	12µM*	21µM*	16µM*
O=C(CCN1C(=O)/C(=C/c2ccccc2Cl)SC1=S)N1CCCC1	-1%	15µM*	-1%	?	?	?
COC(=O)CCS(=O)(=O)c1nc(-c2ccccc2)cc(C(F)(F)F)n1	-5%[38.3 µM]	?	-7%	3.7µM*	i	?
N#Cc1c(C(F)(F)F)cc(-c2ccc(Cl)cc2)[nH]c1=O	?	?	-4%	4.6µM*	i	i
Cc1nnc(N2CCN(c3cccc(Cl)c3)CC2)c2c1nnn2Cc1ccc(F)cc1	-3%	·	·	·	i	i
Cc1cc(C)n2nc(SCc3nnc(-c4ccccc4Br)o3)nc2n1	-1%	-14%	-4%	0%	i	13µM*
CC(O)(COc1ccccc1)c1ccc2c(c1)CN(Cc1ccc3nsnc3c1)CCO2 (stereo unspecified)	0%	·	·	·	·	·
Cc1c(NC(=O)C(C)Oc2cccc(F)c2)c(=O)n(-c2ccccc2)n1C (stereo unspecified)	-2%	23µM*	-7%	-5%	i	i
SMILES	PINK1 modulator	SW480 rerep	TSG101-PTAP inh	MCF10A rerep	KB-3-1 cytotox	KB-V1 MDR tox
COc1ccc(OC)c(/C=C/C(=O)Nc2cccc(S(=O)(=O)N3CCCC3)c2)c1	-1%	14%	0%	23µM*	i	i
C=CCn1c(COc2cccc(C)c2)nnc1SCC(=O)NC(=O)NCc1ccco1	2%[38.3 µM]	-1%	-9%	18µM*	i	i
COc1cc(OC)cc(-c2nnc(SCC(=O)c3ccc([N+](=O)[O-])cc3)o2)c1	-2%	·	·	·	?	i
CN(Cc1cnn(-c2ccccc2)c1)C(=O)c1cccc(S(=O)(=O)N(C)c2ccccc2)c1	1%	·	·	·	i	?
O=C(NCCCCCCNC(=O)c1ccccc1O)c1ccccc1O	19%	-1%	0%	14%	?	?
CCn1c(=NC(=O)C2COc3ccccc3O2)sc2c(C)ccc(OC)c21 (stereo unspecified)	7%	31%	-5%	16µM*	?	?
N#Cc1c2c(c(Cl)n3c1nc1ccccc13)CCCC2	1%	·	·	·	i	i
O=C(C1CCN(c2nc(-c3ccccc3)nc3c2CCC3)CC1)N1CCCC1	0%	-13%	-6%	-2%	i	i
Cc1cc(=O)oc2cc(OCC(=O)N3CCCC3)c(Cl)cc12	2%	-13%	-1%	-1%	i	i
Cc1ccc2[nH]c3c(NCc4ccco4)ncnc3c2c1	21%	8%	5%	?	13µM*	18µM*
Cc1cccc(NC(=O)CSc2nc3ccc(NC(=O)c4ccco4)cc3s2)c1	-1%	·	·	·	i	i
CCOC(=O)C1(Nc2nccs2)Sc2ccccc2NC1=O (stereo unspecified)	5%	15µM*	2%	13µM*	5.8µM*	?
O=C(Nc1cccc(O)c1)c1cc(-c2ccccc2Cl)on1	1%	2%	-1%	15%	i	i
Cc1ccc(NS(=O)(=O)c2cccc(C(=O)Nc3cc(C)on3)c2)cc1	2%	?	-2%	8%	i	4.6µM*
Cc1ccccc1Cn1nc(C)c(NC(=O)c2noc3c2CC(C(C)(C)C)CC3)c1C (stereo unspecified)	13%[38.3 µM]	3%	-9%	-4%	i	i
O=C1C(Cl)=C(NCCN2CCCCC2)C(=O)c2ccccc21	-1%	29%	2%	?	?	?
Cc1cc(=O)n2nc(N(C)CC(=O)NCc3ccccc3C)sc2n1	1%	·	·	·	i	i
